In PubChem BioAssay (Tox21):
Values without a mark were called inactive. Records with an inconclusive call do not appear. Where a call stands in place of a potency, no number is given. The source made the active and inactive calls. Calls come from the whole dose curve; as a rule, active = well fitted curve in the direction sought with a large enough effect in the repeat runs; inconclusive = weak or mixed curves; inactive = no such curve, though single readings can be large; an effect the other way counts as inactive or inconclusive.

Assays:
[1] = qHTS RealTime-Glo MT Cell Viability Assay in HepG2 cells - 8 hour (AID 1224873); note: nearly all actives have a fitted effect of over 55% in size
Procedure, shortened: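 HepG2 cells mixed with RealTime-Glo MT reagents (NanoLuc plus cell-permeant prosubstrate) were seeded at 600 cells/well, incubated 5 h at 37 C/5% CO2, then pinned with compounds in DMSO; nonlytic luminescence tracked viability during 40 h treatment.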

[2] = A CellTox Green Cytotoxicity Assay to monitor cytotoxicity in HEK293 cells - 24 hour (AID 1224875); note: series mostly up to about 77 µM; nearly all actives have a fitted effect of over 45% in size
Procedure, shortened: (§1)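 Seeding of HEK293 cells together with cytotoxicity dye preceded a 5 h incubation at 37 C/5% CO2. Test compounds in DMSO were then added and fluorescence monitored across 40 h.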

[3] = A CellTox Green Cytotoxicity Assay to monitor cytotoxicity in HepG2 cells - 16 hour (AID 1224876); note: nearly all actives have a fitted effect of over 45% in size; note: potency is the fitted concentration of half-maximal effect
Procedure, shortened: (§2)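 Nonlytic assay: viable cells exclude the dye, so fluorescence scales with cell death. HepG2 at 600 cells/well, compounds added after 5 h, signal read across 40 h.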

[4] = A CellTox Green Cytotoxicity Assay to monitor cytotoxicity in HepG2 cells - 24 hour (AID 1224878); note: nearly all actives have a fitted effect of over 45% in size; note: potency is the fitted concentration of half-maximal effect
Procedure, shortened: as §2

[5] = A CellTox Green Cytotoxicity Assay to monitor cytotoxicity in HepG2 cells - 40 hour (AID 1224879); note: nearly all actives have a fitted effect of over 40% in size; note: potency is the fitted concentration of half-maximal effect
Procedure, shortened: as §2

[6] = qHTS RealTime-Glo MT Cell Viability Assay in HEK293 cells - 0 hour (AID 1224880); note: top concentration of the series differs between compounds; nearly all actives have a fitted effect of over 45% in size
Procedure, shortened: (§3)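 Tox21 screen in HEK293 using RealTime-Glo MT chemistry, with cells and reagent co-dispensed. Luminescence proportional to viable cell number was captured at intervals during 40 h compound exposure at 37 C.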

[7] = A CellTox Green Cytotoxicity Assay to monitor cytotoxicity in HEK293 cells - 32 hour (AID 1224881); note: nearly all actives have a fitted effect of over 40% in size; note: potency is the fitted concentration of half-maximal effect
Procedure, shortened: as §1

[8] = A CellTox Green Cytotoxicity Assay to monitor cytotoxicity in HepG2 cells - 0 hour (AID 1224882); note: nearly all actives have a fitted effect of over 35% in size
Procedure, shortened: as §2

[9] = A CellTox Green Cytotoxicity Assay to monitor cytotoxicity in HepG2 cells - 32 hour (AID 1224883); note: nearly all actives have a fitted effect of over 50% in size; note: potency is the fitted concentration of half-maximal effect
Procedure, shortened: as §2

[10] = qHTS RealTime-Glo MT Cell Viability Assay in HepG2 cells - 16 hour (AID 1224885); note: nearly all actives have a fitted effect of over 50% in size; note: potency is the fitted concentration of half-maximal effect
Procedure, shortened: (§4)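 Tox21 10K library screened in qHTS format on HepG2 cells carrying RealTime-Glo reagents. Compounds were added after a 5 h preincubation, and the luminescent signal from continuous culture was measured repeatedly during 40 h treatment.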

[11] = A CellTox Green Cytotoxicity Assay to monitor cytotoxicity in HEK293 cells - 16 hour (AID 1224888); note: nearly all actives have a fitted effect of over 35% in size
Procedure, shortened: as §1

[12] = qHTS RealTime-Glo MT Cell Viability Assay in HepG2 cells - 0 hour (AID 1224889); note: nearly all actives have a fitted effect of over 50% in size
Procedure, shortened: as §4

[13] = A CellTox Green Cytotoxicity Assay to monitor cytotoxicity in HepG2 cells - 8 hour (AID 1224890); note: nearly all actives have a fitted effect of over 45% in size
Procedure, shortened: as §2

[14] = qHTS assay to identify small molecule antagonists of the estrogen receptor alpha (ER-alpha) signaling pathway using the BG1 cell line in the presence of 0.1 nM 17-beta-estradiol - cell viability counter screen (AID 1259241); note: nearly all actives have a fitted effect of over 40% in size; note: potency is the fitted concentration of half-maximal effect
Procedure, shortened: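 The cell line endogenously expresses full-length ER-alpha and carries four EREs driving luciferase. Cells are cultured 5 days hormone-free, treated 22 hr with compounds and 0.1 nM estradiol, then viability is read by fluorescence.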

[15] = qHTS RealTime-Glo MT Cell Viability Assay in HEK293 cells - 40 hour (AID 1224874); conditions: RealTime-Glo luminescence; max response: active compounds read low; note: nearly all actives have a fitted effect of over 50% in size; note: potency is the fitted concentration of half-maximal effect
Procedure, shortened: as §3

[16] = qHTS RealTime-Glo MT Cell Viability Assay in HepG2 cells - 32 hour (AID 1224877); note: nearly all actives have a fitted effect of over 55% in size; note: potency is the fitted concentration of half-maximal effect
Procedure, shortened: as §4

[17] = A CellTox Green Cytotoxicity Assay to monitor cytotoxicity in HEK293 cells - 8 hour (AID 1224884); note: nearly all actives have a fitted effect of over 35% in size
Procedure, shortened: as §1

[18] = qHTS RealTime-Glo MT Cell Viability Assay in HEK293 cells - 8 hour (AID 1224887)
Procedure, shortened: as §3

[19] = qHTS RealTime-Glo MT Cell Viability Assay in HEK293 cells - 24 hour (AID 1224886)
Procedure, shortened: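 Luminescence generated by NanoLuc from substrate produced by living HEK293 cells served as the viability signal. Each value reflects the reading at its stated time point during continuous 40 h compound exposure at 37 C.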

SMILES | Potency [1] | Potency [2] | Potency [3] | Potency [4] | Potency [5] | Potency [6] | Potency [7] | Potency [8] | Potency [9] | Potency [10] | Potency [11] | Potency [12] | Potency [13] | Potency [14] | Potency [15] | Potency [16] | Potency [17] | Potency [18] | Potency [19] | max response [15] [%]
Oc1c(Br)c(Br)c(Br)c(Br)c1Br | inactive | inactive | inactive | inactive | inactive | inactive | inactive | inactive | inactive | inactive | inactive | inactive | inactive | inactive | – | – | – | – | – | –
CC(C)(C)c1cc([N+](=O)[O-])cc(C(C)(C)C)c1O | – | inactive | inactive | – | – | inactive | inactive | inactive | – | – | – | inactive | inactive | – | 6.92 µM (active) | inactive | inactive | – | – | –
O=S(=O)(c1ccc(Cl)cc1)c1ccc(Cl)cc1 | – | – | inactive | inactive | inactive | inactive | – | inactive | inactive | inactive | inactive | inactive | inactive | inactive | – | inactive | inactive | – | – | –
COc1ccc(OC)c(C=O)c1 | inactive | inactive | inactive | inactive | inactive | – | inactive | inactive | inactive | inactive | inactive | inactive | – | inactive | – | inactive | – | – | – | –
CC(C)[C@H](C(=O)O[C@H](C#N)c1cccc(Oc2ccccc2)c1)c1ccc(Cl)cc1 | – | inactive | inactive | – | inactive | inactive | inactive | inactive | inactive | inactive | inactive | inactive | inactive | inactive | – | inactive | inactive | – | – | –
Clc1ccc(C(Cl)(Cl)Cl)c(Cl)c1 | inactive | – | inactive | – | – | inactive | – | inactive | – | inactive | – | inactive | – | inactive | – | inactive | – | inactive | – | –
COc1cccc2c1C(=O)c1c(O)c3c(c(O)c1C2=O)C[C@@](O)(C(=O)CO)CC3OC1CC(N2CCOC(OC)C2)C(O)C(C)O1 (stereo partly drawn) | – | inactive | 23.9 µM (active) | – | 0.0425 µM (active) | inactive | inactive | – | 0.0425 µM (active) | – | inactive | inactive | – | 13.3 µM (active) | 0.0213 µM (active) | 0.0425 µM (active) | inactive | – | 0.0535 µM (active) | –
C[C@@H]1O[C@@H](O[C@H]2C[C@@H](O)[C@]3(CO)[C@H]4[C@H](O)C[C@]5(C)[C@@H](C6=CC(=O)OC6)CC[C@]5(O)[C@@H]4CC[C@]3(O)C2)[C@H](O)[C@H](O)[C@H]1O | – | inactive | inactive | inactive | inactive | – | inactive | – | inactive | – | inactive | – | inactive | inactive | – | – | inactive | – | – | –
Clc1ccc(CSC(Cn2ccnc2)c2ccc(Cl)cc2Cl)cc1 (stereo not drawn) | – | inactive | inactive | inactive | inactive | – | inactive | inactive | inactive | – | inactive | inactive | inactive | inactive | – | – | inactive | – | – | –
Nc1ccccc1C(=O)Oc1ccc2ccccc2c1 | – | inactive | inactive | – | – | inactive | inactive | inactive | – | inactive | inactive | inactive | inactive | inactive | – | – | inactive | – | – | -20.2
CC(Cl)CN(C)C (stereo not drawn) | inactive | – | inactive | – | inactive | – | – | inactive | inactive | inactive | – | inactive | inactive | inactive | – | inactive | – | – | – | –
O=C(Cl)c1ccc(Cl)cc1 | inactive | inactive | inactive | inactive | – | inactive | inactive | inactive | inactive | inactive | inactive | – | inactive | inactive | – | inactive | inactive | – | – | –
CCOP(=S)(OCC)SCS(=O)(=O)CC | inactive | inactive | inactive | inactive | inactive | – | inactive | inactive | inactive | inactive | inactive | inactive | – | inactive | – | – | inactive | – | – | –
COc1cccc(C(=O)CCN[C@@H](C)[C@H](O)c2ccccc2)c1 | inactive | – | inactive | – | – | inactive | – | – | – | – | – | inactive | – | inactive | – | 23.9 µM (active) | inactive | inactive | – | –
Nc1ccc(Cl)cc1C(=O)c1ccccc1 | inactive | – | inactive | inactive | inactive | inactive | – | inactive | inactive | inactive | – | inactive | – | inactive | – | inactive | – | – | – | –
O=CC(Br)(Br)Br | – | – | – | 48.8 µM (active) | 43.5 µM (active) | inactive | – | inactive | 38.8 µM (active) | 48.8 µM (active) | inactive | inactive | inactive | – | 2.45 µM (active) | 43.5 µM (active) | inactive | inactive | 2.45 µM (active) | –
Oc1cc(Cl)c(Cl)c(Cl)c1 | inactive | inactive | inactive | inactive | – | inactive | 11.7 µM (active) | inactive | – | inactive | inactive | – | inactive | inactive | – | inactive | inactive | inactive | – | –
CSCCCN=C=S | inactive | inactive | – | – | – | inactive | inactive | inactive | – | inactive | inactive | inactive | inactive | inactive | – | inactive | inactive | inactive | – | –
c1ccc(Nc2ccc3ccccc3c2)cc1 | – | inactive | inactive | – | 48.7 µM (active) | inactive | inactive | inactive | 48.7 µM (active) | – | inactive | inactive | inactive | inactive | – | inactive | inactive | – | – | –
CC(=O)C(Cl)(Cl)Cl | inactive | inactive | inactive | inactive | inactive | – | inactive | inactive | inactive | inactive | inactive | – | – | 20.9 µM (active) | – | inactive | inactive | – | – | –
CC[C@H](C)[C@H]1O[C@]2(C=C[C@@H]1C)C[C@@H]1C[C@@H](C/C=C(\C)[C@@H](O[C@H]3C[C@H](OC)[C@@H](O[C@H]4C[C@H](OC)[C@@H](O)[C@H](C)O4)[C@H](C)O3)[C@@H](C)/C=C/C=C3\CO[C@@H]4[C@H](O)C(C)=C[C@@H](C(=O)O1)[C@]34O)O2 | – | inactive | – | – | – | – | inactive | inactive | – | – | inactive | inactive | – | 32.2 µM (active) | 10.3 µM (active) | – | inactive | inactive | – | –
CCOC(=O)c1ccccc1S(=O)(=O)NC(=O)Nc1nc(Cl)cc(OC)n1 | inactive | – | inactive | inactive | inactive | – | 54.9 µM (active) | inactive | inactive | inactive | – | inactive | inactive | inactive | – | inactive | – | – | – | –
Clc1ccc(CCC(Cn2ccnc2)Sc2c(Cl)cccc2Cl)cc1 (stereo not drawn) | – | inactive | – | – | 10.7 µM (active) | inactive | inactive | – | – | – | inactive | inactive | – | inactive | 8.49 µM (active) | – | inactive | – | – | –
O=C1NCN(c2ccccc2)C12CCN(CC1COc3ccccc3O1)CC2 (stereo not drawn) | – | inactive | inactive | inactive | – | inactive | inactive | inactive | inactive | – | inactive | – | inactive | – | – | – | inactive | – | – | –
